This note sets out measurements from PubChem BioAssay.

The subject of test [1] is Human papillomavirus type 1a protein E7 (residues 44-93). Description: small molecules binding HPV E7 44-93 – biochemical, small-molecule microarray, residues 44-93, 635 nm fluorescence, primary screen (AID 1108).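 Note: E7 fragment applied at 1 µg/mL in TBST for 1 h at 4 C; score combines spot fluorescence with its signal to noise ratio.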 To be noted: fluorescence 635 nm, higher = more signal.
Test [2] can be described thus: hepatitis C replication reporter changes, two-sided – Huh7 cells, luciferase reporter, HCV replication inhibitor project, primary screen (AID 1109).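 Note: huh7 hepatoma cells harbouring a luciferase neomycin HCV replicon reporter; luciferase luminescence as measure of HCV replicon replication; test concentration not given here.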 The following applies: Huh7 HCV replicon luciferase reporter, 48 h; higher = more signal. In general terms: Reporter assays use an easily measured gene product as a stand-in for the process of interest.
For test [3], the target named is Left-right determination factor 2 (Homo sapiens) (UniProt O00292). Description: small molecules binding LEFTY2 protein – biochemical, small-molecule microarray, 635 nm fluorescence scan, primary screen (AID 1110). The following applies: higher = more signal.
The target in test [4] is Calmodulin-1 (Homo sapiens) (UniProt P0DP23). Description: small molecules binding calmodulin-1 with EGTA – biochemical, small-molecule microarray, Cy5-labelled CALM1, profiling panel (AID 1111).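 Note: labelled calmodulin applied in Tris saline Tween buffer holding calcium plus EGTA and DTT.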 The following applies: Cy5-CALM1 binding fluorescence, higher = more signal.
For test [5] the target is unchanged. Description: small molecules binding Ca-loaded calmodulin-1 – biochemical, small-molecule microarray, Cy5-labelled CALM1, plus calcium, artefact control for SMM control-protein annotation, profiling panel (AID 1112).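 Note: score merges spot fluorescence with signal to noise from triplicate slides.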 To be noted: Cy5-CALM1 binding fluorescence, higher = more signal.
A short description of test [6]: probe aWnt5a binding to arrayed compounds – biochemical, biotinylated probe, 635/667 nm fluorescence, primary screen (AID 1113).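 Note: score merges 667 nm fluorescence intensity with signal-to-noise per printed feature.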 The following applies: small-molecule microarray, higher = more signal.
Test [7] is described as follows: probe aShh binding to arrayed compounds – biochemical, biotinylated probe, 635/667 nm fluorescence, primary screen (AID 1114).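 Note: probe is biotin-labelled aShh protein from a stem cell growth factor screen; measures binding of labelled protein to compounds printed on the slide; score merges feature fluorescence at 667 nm with signal-to-noise.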 The following applies: small-molecule microarray, higher = more signal.
Test [8] in a line: probe aNog binding to arrayed compounds – biochemical, biotinylated probe, 635/667 nm fluorescence, primary screen (AID 1115).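 Note: probe is biotinylated aNog protein used at 0.15 µg/mL for 1 h at 4 C; z-score combines 667 nm fluorescence of each spot with its signal to noise.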 To be noted: small-molecule microarray, higher = more signal.
Test [9] deals with Torsin-1A-interacting protein 1 (Homo sapiens) (UniProt Q5JTV8). Description: compound microarray binding of lysate hLAP1 – cell lysate, small-molecule microarray, COS7 lysate, 635/667 nm fluorescence, primary screen (AID 1116). The following applies: 635 nm fluorescence, higher = more signal.
Test [10] deals with Alpha-bungarotoxin (Bungarus multicinctus) (UniProt P60615). Description: compounds binding labelled alpha-BTX control protein – biochemical, small-molecule microarray, Alexa647 label, 635/667 nm fluorescence, artefact control for SMM control protein annotation, profiling panel (AID 1117). To be noted: alpha-BTX-A647 binding fluorescence, higher = more signal.
Sequence of Alpha-bungarotoxin (Bungarus multicinctus) (P60615 whole entry, looked up): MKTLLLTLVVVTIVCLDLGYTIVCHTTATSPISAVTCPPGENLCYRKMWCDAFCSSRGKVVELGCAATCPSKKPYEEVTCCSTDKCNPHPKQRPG

Sequence of Torsin-1A-interacting protein 1 (Homo sapiens) (Q5JTV8 whole entry, looked up): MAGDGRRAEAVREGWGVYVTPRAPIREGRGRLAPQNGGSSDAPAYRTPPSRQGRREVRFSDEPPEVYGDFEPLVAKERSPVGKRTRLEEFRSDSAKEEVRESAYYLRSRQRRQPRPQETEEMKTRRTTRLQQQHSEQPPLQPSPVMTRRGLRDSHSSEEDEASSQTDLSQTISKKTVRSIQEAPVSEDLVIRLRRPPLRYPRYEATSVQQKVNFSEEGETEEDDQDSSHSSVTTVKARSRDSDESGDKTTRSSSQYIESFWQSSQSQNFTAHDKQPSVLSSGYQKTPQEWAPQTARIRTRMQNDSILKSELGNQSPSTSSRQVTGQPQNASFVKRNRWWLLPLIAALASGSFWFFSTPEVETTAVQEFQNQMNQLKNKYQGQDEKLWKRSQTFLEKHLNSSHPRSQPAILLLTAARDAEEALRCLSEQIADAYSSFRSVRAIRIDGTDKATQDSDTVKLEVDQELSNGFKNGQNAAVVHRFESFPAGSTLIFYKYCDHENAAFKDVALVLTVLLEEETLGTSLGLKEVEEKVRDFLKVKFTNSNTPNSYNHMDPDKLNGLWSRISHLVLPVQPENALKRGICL
Sequence of Left-right determination factor 2 (Homo sapiens) (O00292 whole entry, looked up): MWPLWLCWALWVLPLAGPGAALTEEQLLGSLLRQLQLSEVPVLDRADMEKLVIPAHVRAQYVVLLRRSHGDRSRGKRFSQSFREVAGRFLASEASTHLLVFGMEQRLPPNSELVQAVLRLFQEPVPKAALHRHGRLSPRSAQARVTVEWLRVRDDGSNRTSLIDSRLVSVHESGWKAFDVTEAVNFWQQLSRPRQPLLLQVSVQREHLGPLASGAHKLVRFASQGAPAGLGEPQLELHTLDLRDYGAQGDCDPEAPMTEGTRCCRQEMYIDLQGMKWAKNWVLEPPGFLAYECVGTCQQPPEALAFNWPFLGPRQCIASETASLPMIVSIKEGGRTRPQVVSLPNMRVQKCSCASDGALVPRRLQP

`CCCC#C[Si](O[C@H](CC)c1cn(Cc2cccc(Cl)c2)nn1)(C(C)C)C(C)C`: the composite z-score in test [1] is 1.3; in test [3], 0.431; in test [4] it was 0.0375; in [5], 0.169; in [6], -0.0944; in test [7], -0.153. Further, the composite z-score in [8] is -0.307; in test [9] it was 0.545; in [10], -0.2. Further, in test [2], the z-score is -0.113.
For the compound `C=C(CCCC)C(=O)CC[C@@H](OC(=O)c1ccccc1-c1ccccc1C(=O)O)c1ccc(OCCO)cc1`, the composite z-score in test [1] is -0.65; in test [3] it was 0.744; in [4] it was -0.487; in test [5], -0.559; in test [6], -0.096; in [7], 0.0278. Moreover, the composite z-score was 0.094 in test [8], 0.881 in [9] and 1.05 in [10]. For the same compound, in test [2], the z-score is -2.71.
Take `CCCc1cc2c(n1Cc1cc(F)cc(F)c1)C(C)C1CN(C(=O)c3ccccc3)C(C)(C(=O)OC)C21` (stereo not given): the composite z-score was 1.35 in test [1]; 0.225 in test [3]; 2.31 in [4]; 0.813 in test [5]; 0.36 in test [6]; -0.148 in test [7]. In addition, the values for the composite z-score in test [8], in [9] and in test [10] were 0.363, 2.6 and 2.34, respectively. The z-score in test [2] was -2.24.
Consider `CC(C)C[C@@H]1NC(=O)[C@H](C(C)C)NC(=O)[C@@]23C(=O)N[C@@H](Cc4ccccc4)C2[C@H](C)[C@@]2(C)O[C@H]2C3/C=C/CC/C=C/CNC1=O` (stereo not given in full), for which the composite z-score in test [1] is 1.35; in test [3], 0.413; in test [4], -0.245; in test [5], -0.736; in test [6], -0.117; in test [7] it was -0.283. Moreover, the composite z-score in [8] was -0.397; in test [9] it was 0.268; in test [10], 0.705. In test [2], this compound displayed a z-score of -1.41.
For `COc1ccc([C@H]2OC[C@@H]3C[C@@H](Cc4ccccc4)C(=O)N32)cc1`, the composite z-score in test [1] was -0.235; in test [3], 0.311; in test [4] it was -0.05; in test [5], -0.317; in [6], -0.0203; in [7], -0.0146. Moreover, the composite z-score in test [8] is -0.0273; in test [9] it was 0.53; in test [10], -0.429. This compound had a z-score in test [2] of -0.859.
Consider `[N-]=[N+]=Nc1ccccc1[C@H]1OC(c2ccc(OCCCO)cc2)=N[C@@]1(CCS(=O)(=O)c1ccccc1)C(N)=O`, for which the composite z-score was 0.321 in test [1]; -0.154 in [3]; 1.41 in [4]; 0.389 in test [5]; 0.161 in test [6]; 0.117 in test [7]. Besides, the composite z-score is -0.939 in test [8], 1.71 in test [9] and 1.92 in [10]. Besides, the z-score in test [2] is -0.268.
As for `C=CC[C@]1(C(=O)NCCCOC)N=C(c2ccc(OCCCO)cc2)O[C@H]1c1ccccc1CN=[N+]=[N-]`, the composite z-score amounted to 0.091 in [1]; 0.593 in test [3]; 2.12 in test [4]; 0.988 in test [5]; 0.0509 in [6]; 0.228 in [7]. The composite z-score in test [8] amounted to 1.53; in test [9], 1.95; in [10], 1.14. In addition, in test [2], the z-score is -2.09.
In the case of `CC(C)C(=C=CC[C@@H](O)c1ccc(OCCO)cc1)C[C@@H](O)COCc1ccccc1`, the composite z-score is 0.702 in [1]; 0.164 in [3]; -0.774 in [4]; -0.918 in test [5]; 0.505 in [6]; -0.0553 in [7]. Further, the composite z-score was found to be 0.526 in test [8], 1.51 in test [9] and 0.119 in test [10]. In test [2], this compound had a z-score of -0.453.
Consider `CC(C)C(O)C1C=CC2C(=O)NC(=O)C2N1Nc1ccc(Cl)cc1Cl` (stereo not given), for which the composite z-score is -0.898 in [1]; -0.226 in [3]; 1.5 in test [4]; 1.23 in test [5]; -0.0944 in test [6]; -0.296 in test [7]. Besides, the composite z-score came out at 0.0266 in test [8], 1.91 in test [9] and 0.712 in test [10]. In addition, the z-score in test [2] was -0.88.
Consider `O=C1O[C@@H](c2ccccc2)[C@@H](c2ccccc2)N2[C@@H](c3ccccc3OCCO)[C@]3(C(=O)Nc4ccccc43)[C@@H](C(=O)Nc3nc4ccccc4s3)[C@H]12`, for which the composite z-score in test [1] was 1.45; in test [3], 0.108; in [4] it was 1.41; in test [5] it was 0.494; in test [6], -0.0621; in [7] it was 0.206. The values for the composite z-score in test [8], in test [9] and in test [10] were 1.96, 0.618 and 1.56, respectively. The compound further gave a z-score in test [2] of -3.25.
Consider `COc1ccccc1CN1C(=O)c2ccccc2[C@@]2(Cc3ccccc3N(CC(C)C)C2=O)[C@@H]1c1ccc(CO)cc1`, for which the composite z-score in [1] was -0.461; in test [3] it was -0.389; in test [4], -0.235; in test [5], -0.69; in test [6], -0.091; in test [7], -0.214. Moreover, the composite z-score in [8] was -0.175; in [9], -0.247; in test [10], -0.257. In addition, the z-score in [2] is -0.785.
